Several values for one entry are separate records, joined by “and”; a condition that tells them apart may be missing. Equal values may be shown once. Compounds without any hit were thinned out: in the full panel of roughly 83,000, 20% have a hit.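 Interpretation: 100, growth as untreated; towards 0, rising growth inhibition; 0, no net growth; 0 to -100, cell death. Compounds scoring below 10 were considered active.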 Activity calls are given as the source filed them.

The first test concerns 786-0 renal. The test can be described thus: NCI-60 one-dose screen, 48 h (100 = growth as untreated, 0 = no growth, -100 = all killed). Conditions: 10 µM unless noted.
For `COc1ccc(/C(C#N)=C/c2ccccn2)cc1`, the growth was 96.7% (inactive) and 73.8% (inactive).
With `O=C1OC2(c3ccccc31)c1ccc(O)c(O)c1Oc1c2ccc(O)c1O`, the growth was 109% (inactive) and 117% (inactive).
Consider `CC(=O)Nc1cccc2c1CCCC2`, for which the growth was 95.8% (inactive) and 96.6% (inactive).
Consider `CN(C)c1ccc2nc3ccc(N)cc3[n+](-c3ccccc3)c2c1`, for which the growth was 56.3% (inactive) and 38.7% (inactive).
Still for that read-out and setting: the result for `CCN(CC)CCOc1ccc(/C=N/Nc2nc3c([nH]2)c(=O)n(C)c(=O)n3C)cc1` reads 91.7% (inactive) and 107% (inactive); that for `O=C1CCN(Cc2ccccc2)C(=S)N1`, 108% (inactive) and 109% (inactive); that for `CC(C)Cc1ccc(C(C)C(=O)NCc2ccc(Cn3c(=O)sn(CCCI)c3=O)cc2)cc1` (configuration not stated), 94.3% (inactive) and -88.9% (active).
With `CCc1c(CC(=O)O)c2cc(C)ccc2n1Cc1ccc(Cl)cc1`, the growth was 106% (inactive) and 47% (inactive).
Turning to `CNC(=O)c1ccc(C)c(-n2c(C)cc(OCc3ccc(F)cc3F)c(Br)c2=O)c1`, the growth is 85.9% (inactive) and 84.2% (inactive).
For `O=[N+]([O-])c1ccc(-n2[nH]nnc2=S)cc1`, the growth is 106% (inactive).
Still for that read-out and setting: in the case of `COC(=O)/C=C/c1cc(O)c2c(c1)C(C(=O)OC)C(c1ccc(O)c(O)c1)O2` (configuration not stated) it was 17% (inactive) and 15% (inactive); in that of `COC(=O)c1nc(N)nc(C(=O)OC)c1C(=O)c1ccc(OC)cc1`, 124% (inactive) and 72.4% (inactive); in that of `COc1cc2c(c(OC)c1OC)-c1ccc(OC)c(=O)cc1[C@@H](NC(C)=O)CC2`, 17.5% (inactive) and 9.25% (active) and 15.4% (inactive).
For the compound `CN1CCN(c2ccc3nc(-c4c(N)c5c(F)cccc5[nH]c4=O)[nH]c3c2)CC1`, the growth is 38.1% (inactive) and 24.8% (inactive).
Still for that read-out and setting: the result for `NC(=S)NN=C1CCC(C2CCCCC2)CC1` (configuration not stated) reads 96.7% (inactive) and 91.9% (inactive); that for `c1ccc2cc(C[n+]3ccn(Cc4ccc5ccccc5n4)c3)ccc2c1`, 30.9% (inactive) and 76.1% (inactive).
With `CN(C)CCC(=O)c1ccc(Cl)cc1`, the growth is 104% (inactive) and 106% (inactive).
Still for that read-out and setting: the result for `Fc1ccccc1Nc1n[nH]c(=S)s1` reads 101% (inactive).
Turning to `CCOc1ccc2cc(-c3nn(CC4CCN(C)CC4)c4ncnc(N)c34)ccc2c1`, the growth is 80.1% (inactive) and 55.8% (inactive).
With `CC[N+](CC)(CC(=O)Nc1c(C)cccc1C)Cc1ccccc1`, the growth was 103% (inactive).
Take `CC1=CCC2CC1C2(C)C` (configuration not stated): the growth is 101% (inactive) and 98.6% (inactive).
The same measure, in the same setting: in the case of `CC1(C)[C@@H](OC(=O)CCC(=O)O)CC[C@]2(C)[C@H]3C(=O)C=C4[C@@H]5C[C@@](C)(C(=O)O)CC[C@]5(C)CC[C@@]4(C)[C@]3(C)CC[C@@H]12` it was 98.4% (inactive) and -66.9% (active).
In the case of `CCC(O)c1ccccc1` (configuration not stated), the growth was 94.6% (inactive) and 106% (inactive).
For the compound `CN(Cc1ccccc1)Cc1ccccc1`, the growth was 99.2% (inactive).
Still for that read-out and setting: the result for `COc1ccc(-c2ncnc3c2ncn3C/C=C/CCl)cc1` reads 70.2% (inactive) and 80% (inactive); that for `NS(=O)(=O)c1cc2c(cc1Cl)NC(C(Cl)Cl)NS2(=O)=O` (configuration not stated), 87.6% (inactive) and 104% (inactive); that for `O=Nc1ccc(O)cc1`, 98.2% (inactive) and 110% (inactive).
Same read-out and setting: in the case of `COc1ccc2c(=O)cc(-c3ccccc3)[nH]c2c1` it was 35.3% (inactive) and -14.1% (active).
On the same count and under the same terms, the result for `O=CC(O)C(O)C(O)CO` (configuration not stated) reads 104% (inactive) and 97.6% (inactive).
Take `CN(C)c1ccc(/C=C(\C#N)c2ccccc2)cc1`: the growth is 44.7% (inactive) and 42.3% (inactive) and 45.6% (inactive).
As to `OCCN1CCN(CCO)CC1`, the growth is 108% (inactive) and 99.5% (inactive) and 99.4% (inactive).
For the compound `CC1=C[C@H]2c3c(c(O)c(O)c4oc5cc(O)cc(O)c5c(=O)c34)[C@H](c3cc(O)c(O)c4oc5cc(O)cc(O)c5c(=O)c34)[C@H]2C(C)(C)C1`, the growth is -18.9% (active) and -42.3% (active).
Still for that read-out and setting: the result for `CCOc1ccc2c(S(=O)(=O)O)cccc2c1[N+](=O)[O-]` reads 113% (inactive) and 111% (inactive); that for `Nc1ccccc1Nc1ccccc1`, 90.8% (inactive) and 82.8% (inactive).
Still for that read-out and setting: the result for `Oc1ccccc1C=NCC1CCC(CN=Cc2ccccc2O)CC1` (configuration not stated) reads 108% (inactive); that for `Clc1ccc(NC(Nc2ccc(Cl)cc2)C(Cl)(Cl)Cl)cc1`, 68.5% (inactive) and 93.6% (inactive).

Another test deals with COLO 205 colon. The test is described as above. Conditions: 10 µM unless noted.
`COc1ccc(/C(C#N)=C/c2ccccn2)cc1`: the growth was 112% (inactive) and 173% (inactive).
Take `O=C1OC2(c3ccccc31)c1ccc(O)c(O)c1Oc1c2ccc(O)c1O`: the growth is 115% (inactive) and 117% (inactive).
With `CC(=O)Nc1cccc2c1CCCC2`, the growth is 109% (inactive) and 101% (inactive).
On the same count and under the same terms, in the case of `CN(C)c1ccc2nc3ccc(N)cc3[n+](-c3ccccc3)c2c1` it was -62.8% (active) and -12.6% (active).
On the same count and under the same terms, in the case of `CCN(CC)CCOc1ccc(/C=N/Nc2nc3c([nH]2)c(=O)n(C)c(=O)n3C)cc1` it was 112% (inactive) and 111% (inactive).
On the same count and under the same terms, in the case of `O=C1CCN(Cc2ccccc2)C(=S)N1` it was 111% (inactive) and 108% (inactive); in that of `CC(C)Cc1ccc(C(C)C(=O)NCc2ccc(Cn3c(=O)sn(CCCI)c3=O)cc2)cc1` (configuration not stated), -62.4% (active); in that of `CCc1c(CC(=O)O)c2cc(C)ccc2n1Cc1ccc(Cl)cc1`, 123% (inactive).
Consider `CNC(=O)c1ccc(C)c(-n2c(C)cc(OCc3ccc(F)cc3F)c(Br)c2=O)c1`, for which the growth was 61% (inactive) and 91.8% (inactive).
With `O=[N+]([O-])c1ccc(-n2[nH]nnc2=S)cc1`, the growth was 100% (inactive).
Same read-out and setting: in the case of `COC(=O)/C=C/c1cc(O)c2c(c1)C(C(=O)OC)C(c1ccc(O)c(O)c1)O2` (configuration not stated) it was 58.5% (inactive) and 41% (inactive); in that of `COC(=O)c1nc(N)nc(C(=O)OC)c1C(=O)c1ccc(OC)cc1`, 109% (inactive) and 75.8% (inactive).
For `COc1cc2c(c(OC)c1OC)-c1ccc(OC)c(=O)cc1[C@@H](NC(C)=O)CC2`, the growth is -36.4% (active) and 3.13% (active) and -47.6% (active).
Same read-out and setting: in the case of `CN1CCN(c2ccc3nc(-c4c(N)c5c(F)cccc5[nH]c4=O)[nH]c3c2)CC1` it was 5.09% (active) and 26.8% (inactive); in that of `NC(=S)NN=C1CCC(C2CCCCC2)CC1` (configuration not stated), 102% (inactive) and 95% (inactive); in that of `c1ccc2cc(C[n+]3ccn(Cc4ccc5ccccc5n4)c3)ccc2c1`, -38.3% (active) and -35.3% (active).
On the same count and under the same terms, in the case of `CN(C)CCC(=O)c1ccc(Cl)cc1` it was 121% (inactive) and 118% (inactive).
The same measure, in the same setting: in the case of `Fc1ccccc1Nc1n[nH]c(=S)s1` it was 108% (inactive); in that of `CCOc1ccc2cc(-c3nn(CC4CCN(C)CC4)c4ncnc(N)c34)ccc2c1`, 89.7% (inactive) and 39.6% (inactive).
Take `CC[N+](CC)(CC(=O)Nc1c(C)cccc1C)Cc1ccccc1`: the growth was 103% (inactive).
Turning to `CC1=CCC2CC1C2(C)C` (configuration not stated), the growth was 89.2% (inactive) and 103% (inactive).
With `CC1(C)[C@@H](OC(=O)CCC(=O)O)CC[C@]2(C)[C@H]3C(=O)C=C4[C@@H]5C[C@@](C)(C(=O)O)CC[C@]5(C)CC[C@@]4(C)[C@]3(C)CC[C@@H]12`, the growth is 113% (inactive) and -3.87% (active).
On the same count and under the same terms, in the case of `CCC(O)c1ccccc1` (configuration not stated) it was 128% (inactive) and 111% (inactive); in that of `CN(Cc1ccccc1)Cc1ccccc1`, 105% (inactive).
As for `COc1ccc(-c2ncnc3c2ncn3C/C=C/CCl)cc1`, the growth is 87.5% (inactive) and 94.1% (inactive).
`NS(=O)(=O)c1cc2c(cc1Cl)NC(C(Cl)Cl)NS2(=O)=O` (configuration not stated): the growth is 109% (inactive) and 113% (inactive).
Still for that read-out and setting: the result for `O=Nc1ccc(O)cc1` reads 104% (inactive) and 111% (inactive); that for `COc1ccc2c(=O)cc(-c3ccccc3)[nH]c2c1`, -19.6% (active) and -7.06% (active); that for `O=CC(O)C(O)C(O)CO` (configuration not stated), 97.7% (inactive) and 106% (inactive).
Consider `CN(C)c1ccc(/C=C(\C#N)c2ccccc2)cc1`, for which the growth is -2% (active) and -7.08% (active).
With `OCCN1CCN(CCO)CC1`, the growth was 105% (inactive) and 113% (inactive).
Turning to `CC1=C[C@H]2c3c(c(O)c(O)c4oc5cc(O)cc(O)c5c(=O)c34)[C@H](c3cc(O)c(O)c4oc5cc(O)cc(O)c5c(=O)c34)[C@H]2C(C)(C)C1`, the growth was -44.6% (active).
The same measure, in the same setting: in the case of `CCOc1ccc2c(S(=O)(=O)O)cccc2c1[N+](=O)[O-]` it was 107% (inactive) and 103% (inactive); in that of `Nc1ccccc1Nc1ccccc1`, 125% (inactive) and 104% (inactive).
With `Oc1ccccc1C=NCC1CCC(CN=Cc2ccccc2O)CC1` (configuration not stated), the growth is 97.3% (inactive).
Take `Clc1ccc(NC(Nc2ccc(Cl)cc2)C(Cl)(Cl)Cl)cc1`: the growth was 129% (inactive) and 101% (inactive).

The values above are taken from PubChem BioAssay (NCI).
